Of roughly 7,900 targets only a part is listed; those with a hit were picked by preference. About 0.6% of all pairs of compound and target were hits. Values without a mark were called inactive.
Tests used:
Assay in all cases: log2 fold change, soluble protein after heating vs DMSO (PISA); higher = thermal stabilisation; K562 cells, 10 uM, 30 min; active = over 0.2 and 3.5 SD of the protein, either way, in both replicates (recomputed)
IRAK-1-4 Inhibitor I = compound: C1COCCN1CCN2C3=CC=CC=C3N=C2NC(=O)C4=CC(=CC=C4)[N+](=O)[O-] [IRAK-1-4 Inhibitor I]
How it was run: (§1)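 For each measurement, 10 μM compound was applied for 30 min to K562 cells at 2×10^6 cells/mL. Aliquots were heated for 3 min across 48°C-58°C, pooled, and extracted in PBS with 0.5% NP-40 at 4°C; the supernatant after 21,000xg for 90 min was soluble protein. This was quantified by TMTpro 16plex LC-MS/MS with channel sums equalised, and thermal stability was reported relative to control samples from duplicates, on a log2 fold-change scale.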

ibrutinib = compound: C=CC(=O)N1CCC[C@@H](n2nc(-c3ccc(Oc4ccccc4)cc3)c3c(N)ncnc32)C1 [ibrutinib]
How it was run: as §1

[1] = compound: CC(=O)c1cnc2ccc(-c3cc(Cl)c(O)c(Cl)c3)nc2c1N[C@H]1CC[C@H](CN(C)C)CC1
How it was run: as §1

ralimetinib = compound: CC(C)(C)Cn1c(N)nc2ccc(-c3[nH]c(C(C)(C)C)nc3-c3ccc(F)cc3)nc21 [ralimetinib]
How it was run: as §1

[2] = compound: CC(C)(O)CC(=O)NCCn1ccc2ncnc(Nc3ccc(Oc4cccc(C(F)(F)F)c4)c(Cl)c3)c21
How it was run: as §1

[3] = compound: CC(C)C1=C2N=C(C=C(N2N=C1)NCC3=CC=CC=C3)NCCCCCCN
How it was run: as §1

[4] = compound: CC(C)C[C@@H](C=O)NC(=O)[C@H](CC(C)C)NC(=O)[C@H](CC(C)C)NC(=O)OCc1ccccc1
How it was run: as §1

pinometostat = compound: CC(C)N(C[C@H]1O[C@@H](n2cnc3c(N)ncnc32)[C@H](O)[C@@H]1O)[C@H]1C[C@@H](CCc2nc3cc(C(C)(C)C)ccc3[nH]2)C1 [pinometostat]
How it was run: as §1

[5] = compound: CC1=C(C(CC(=O)N1)C2=CC=C(C=C2)C(F)(F)F)C(=O)NC3=C(C=C4C(=C3)C=NN4)F
How it was run: as §1

[6] = compound: CC1=C(C2=C(C=C1)C(=O)C3=CC=CC=C3N2CCCN)C
How it was run: as §1

[7] = compound: CC1=C(C=C(C=C1)NC(=O)C2=CC(=CC=C2)C(C)(C)C#N)NC3=CC4=C(C=C3)N=CN(C4=O)C
How it was run: as §1

[8] = compound: CC1=C(C=C(C=C1)NC(=O)C2=CC(=CC=C2)N(C)C)NC(=O)C3=CC=C(C=C3)O
How it was run: as §1

[9] = compound: CC1=CC=C(C=C1)SC2=C3C=C(SC3=CN=C2)C(=O)N
How it was run: as §1

[10] = compound: CC1=NC(=CC=C1)C2=C(N=C(N2)C(C)(C)C)C3=CC4=NC=CN=C4C=C3
How it was run: as §1

Nexturastat A = compound: CCCCN(Cc1ccc(C(=O)NO)cc1)C(=O)Nc1ccccc1 [Nexturastat A]
How it was run: as §1

vemurafenib = compound: CCCS(=O)(=O)Nc1ccc(F)c(C(=O)c2c[nH]c3ncc(-c4ccc(Cl)cc4)cc23)c1F [vemurafenib]
How it was run: as §1

[11] = compound: CCCS(=O)(=O)Nc1ccc(F)c(C(=O)c2c[nH]c3ncc(Cl)cc23)c1F
How it was run: as §1

[12] = compound: CCCc1cc(C)[nH]c(=O)c1CNC(=O)c1cc(-c2ccnc(N3CCN(C)CC3)c2)cc2c1cnn2C(C)C
How it was run: as §1

givinostat = compound: CCN(CC)Cc1ccc2cc(COC(=O)Nc3ccc(C(=O)NO)cc3)ccc2c1 [givinostat]
How it was run: as §1

barasertib = compound: CCN(CCCOc1ccc2c(Nc3cc(CC(=O)Nc4cccc(F)c4)[nH]n3)ncnc2c1)CCOP(=O)(O)O [barasertib]
How it was run: as §1

Sequence of UniProt P11117 (P11117 whole entry, looked up): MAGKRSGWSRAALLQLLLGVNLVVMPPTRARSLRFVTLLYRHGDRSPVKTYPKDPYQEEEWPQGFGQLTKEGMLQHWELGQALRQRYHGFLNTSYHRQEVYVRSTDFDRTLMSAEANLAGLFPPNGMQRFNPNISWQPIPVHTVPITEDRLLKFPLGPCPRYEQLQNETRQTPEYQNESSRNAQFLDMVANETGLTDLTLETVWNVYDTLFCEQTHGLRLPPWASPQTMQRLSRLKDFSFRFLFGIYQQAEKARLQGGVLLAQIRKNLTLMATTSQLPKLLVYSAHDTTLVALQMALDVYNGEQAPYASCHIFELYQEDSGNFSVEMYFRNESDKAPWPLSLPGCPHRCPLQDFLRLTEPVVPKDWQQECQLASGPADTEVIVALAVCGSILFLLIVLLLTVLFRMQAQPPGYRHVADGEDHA
Sequence of UniProt Q9Y679 (Q9Y679 whole entry, looked up): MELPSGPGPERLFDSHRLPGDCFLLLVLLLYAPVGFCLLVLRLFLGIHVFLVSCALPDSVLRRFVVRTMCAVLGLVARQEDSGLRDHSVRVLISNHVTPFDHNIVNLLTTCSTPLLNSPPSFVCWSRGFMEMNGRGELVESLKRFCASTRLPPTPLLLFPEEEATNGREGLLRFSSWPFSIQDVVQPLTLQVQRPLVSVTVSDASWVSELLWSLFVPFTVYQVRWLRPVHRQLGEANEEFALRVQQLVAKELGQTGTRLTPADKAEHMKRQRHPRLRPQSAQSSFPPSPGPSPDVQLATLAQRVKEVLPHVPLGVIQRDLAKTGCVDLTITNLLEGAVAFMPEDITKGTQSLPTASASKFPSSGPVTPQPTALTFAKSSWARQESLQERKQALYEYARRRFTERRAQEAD
Sequence of UniProt P05091 (P05091 whole entry, looked up): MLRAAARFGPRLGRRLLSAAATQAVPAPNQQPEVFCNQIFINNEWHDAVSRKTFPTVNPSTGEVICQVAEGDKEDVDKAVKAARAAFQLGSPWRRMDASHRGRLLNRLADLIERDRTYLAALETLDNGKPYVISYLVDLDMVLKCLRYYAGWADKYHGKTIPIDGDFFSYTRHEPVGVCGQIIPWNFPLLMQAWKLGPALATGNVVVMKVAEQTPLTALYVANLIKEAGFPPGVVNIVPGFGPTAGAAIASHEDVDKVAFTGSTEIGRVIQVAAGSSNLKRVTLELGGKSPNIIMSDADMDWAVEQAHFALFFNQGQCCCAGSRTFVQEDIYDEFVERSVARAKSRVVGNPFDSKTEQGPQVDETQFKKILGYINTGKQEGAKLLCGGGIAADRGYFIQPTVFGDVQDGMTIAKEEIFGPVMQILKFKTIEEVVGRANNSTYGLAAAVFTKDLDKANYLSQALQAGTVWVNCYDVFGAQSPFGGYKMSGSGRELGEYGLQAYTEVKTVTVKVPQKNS
Sequence of UniProt O00170 (O00170 whole entry, looked up): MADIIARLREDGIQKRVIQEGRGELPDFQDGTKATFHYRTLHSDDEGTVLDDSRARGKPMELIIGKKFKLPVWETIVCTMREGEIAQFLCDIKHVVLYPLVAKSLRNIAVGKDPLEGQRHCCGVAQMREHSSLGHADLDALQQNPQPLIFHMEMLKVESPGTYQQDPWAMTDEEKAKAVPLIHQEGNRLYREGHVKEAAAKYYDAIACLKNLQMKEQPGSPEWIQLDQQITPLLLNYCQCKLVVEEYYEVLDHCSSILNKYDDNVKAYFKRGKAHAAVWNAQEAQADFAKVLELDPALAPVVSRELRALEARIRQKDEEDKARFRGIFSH
Sequence of UniProt Q02252 (Q02252 whole entry, looked up): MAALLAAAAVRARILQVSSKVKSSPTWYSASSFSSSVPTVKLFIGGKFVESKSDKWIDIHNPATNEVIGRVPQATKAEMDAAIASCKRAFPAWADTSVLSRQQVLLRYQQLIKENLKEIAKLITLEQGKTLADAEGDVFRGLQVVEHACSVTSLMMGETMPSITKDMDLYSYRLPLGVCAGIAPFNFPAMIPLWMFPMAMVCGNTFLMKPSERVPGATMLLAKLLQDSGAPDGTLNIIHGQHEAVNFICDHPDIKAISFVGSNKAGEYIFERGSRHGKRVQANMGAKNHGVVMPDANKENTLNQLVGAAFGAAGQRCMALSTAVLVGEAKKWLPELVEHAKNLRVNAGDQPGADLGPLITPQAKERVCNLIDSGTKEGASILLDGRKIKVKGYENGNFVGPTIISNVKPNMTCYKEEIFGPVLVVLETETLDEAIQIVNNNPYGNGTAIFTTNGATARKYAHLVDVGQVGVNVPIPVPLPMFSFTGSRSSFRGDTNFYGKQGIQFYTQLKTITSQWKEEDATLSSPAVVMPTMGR
Sequence of UniProt Q5T9A4 (Q5T9A4 whole entry, looked up): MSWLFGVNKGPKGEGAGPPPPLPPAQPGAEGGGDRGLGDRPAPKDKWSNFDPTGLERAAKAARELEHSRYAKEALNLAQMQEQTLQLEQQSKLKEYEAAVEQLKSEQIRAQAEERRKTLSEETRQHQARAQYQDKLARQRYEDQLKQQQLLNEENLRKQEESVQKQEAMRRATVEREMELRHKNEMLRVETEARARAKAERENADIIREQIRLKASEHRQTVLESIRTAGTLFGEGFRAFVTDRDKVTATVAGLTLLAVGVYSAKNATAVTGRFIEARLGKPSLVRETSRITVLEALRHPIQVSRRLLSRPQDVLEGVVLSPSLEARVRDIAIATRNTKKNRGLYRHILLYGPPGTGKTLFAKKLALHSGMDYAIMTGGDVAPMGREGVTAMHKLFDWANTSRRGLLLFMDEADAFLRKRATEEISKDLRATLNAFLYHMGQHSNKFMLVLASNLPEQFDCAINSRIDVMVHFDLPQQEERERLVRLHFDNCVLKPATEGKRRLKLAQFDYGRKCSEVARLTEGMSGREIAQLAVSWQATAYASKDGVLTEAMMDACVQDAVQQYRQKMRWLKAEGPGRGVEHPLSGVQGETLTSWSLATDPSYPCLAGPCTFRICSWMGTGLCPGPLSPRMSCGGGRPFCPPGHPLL
Sequence of UniProt O43823 (O43823 whole entry, looked up): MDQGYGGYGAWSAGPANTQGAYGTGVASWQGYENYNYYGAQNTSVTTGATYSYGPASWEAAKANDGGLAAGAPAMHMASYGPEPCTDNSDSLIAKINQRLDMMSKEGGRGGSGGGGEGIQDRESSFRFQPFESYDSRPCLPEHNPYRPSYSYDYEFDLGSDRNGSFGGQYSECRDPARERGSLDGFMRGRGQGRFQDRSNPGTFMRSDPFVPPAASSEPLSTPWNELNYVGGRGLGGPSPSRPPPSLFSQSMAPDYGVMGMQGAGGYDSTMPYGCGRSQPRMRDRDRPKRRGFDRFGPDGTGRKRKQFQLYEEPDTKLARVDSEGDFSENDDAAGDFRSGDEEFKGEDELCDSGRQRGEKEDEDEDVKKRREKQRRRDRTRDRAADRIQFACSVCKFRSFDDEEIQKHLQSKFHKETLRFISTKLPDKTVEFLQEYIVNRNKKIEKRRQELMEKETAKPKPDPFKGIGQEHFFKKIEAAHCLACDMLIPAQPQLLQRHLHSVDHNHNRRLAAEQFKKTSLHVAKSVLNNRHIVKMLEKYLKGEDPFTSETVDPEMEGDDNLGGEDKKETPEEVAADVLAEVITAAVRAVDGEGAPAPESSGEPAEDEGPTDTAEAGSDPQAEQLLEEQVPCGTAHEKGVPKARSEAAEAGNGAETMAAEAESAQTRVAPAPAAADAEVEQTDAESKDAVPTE
Sequence of UniProt P49189 (P49189 whole entry, looked up): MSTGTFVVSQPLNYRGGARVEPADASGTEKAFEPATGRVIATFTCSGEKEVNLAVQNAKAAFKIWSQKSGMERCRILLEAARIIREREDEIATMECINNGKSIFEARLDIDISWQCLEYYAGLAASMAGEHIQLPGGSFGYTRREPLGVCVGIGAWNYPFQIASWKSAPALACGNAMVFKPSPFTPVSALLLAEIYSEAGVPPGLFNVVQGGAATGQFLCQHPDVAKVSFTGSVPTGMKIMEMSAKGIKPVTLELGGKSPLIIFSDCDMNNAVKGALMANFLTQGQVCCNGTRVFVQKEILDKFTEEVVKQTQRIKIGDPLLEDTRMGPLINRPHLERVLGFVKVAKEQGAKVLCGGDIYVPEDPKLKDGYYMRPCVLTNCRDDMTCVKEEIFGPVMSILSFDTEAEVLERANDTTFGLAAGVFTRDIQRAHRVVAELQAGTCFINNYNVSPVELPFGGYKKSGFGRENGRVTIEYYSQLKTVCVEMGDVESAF

Target	log2 fold change (IRAK-1-4 Inhibitor I)	log2 fold change (ibrutinib)	log2 fold change [1]	log2 fold change (ralimetinib)	log2 fold change [2]	log2 fold change [3]	log2 fold change [4]	log2 fold change (pinometostat)	log2 fold change [5]	log2 fold change [6]	log2 fold change [7]	log2 fold change [8]	log2 fold change [9]	log2 fold change [10]	log2 fold change (Nexturastat A)	log2 fold change (vemurafenib)	log2 fold change [11]	log2 fold change [12]	log2 fold change (givinostat)	log2 fold change (barasertib)
ALDH9A1 isoform 3 (UniProt P49189)	0.059	0.025	0.003	-0.047	-0.004	0.019	-0.022	-0.013	0.028	-0.003	0.01	0.012	0.03	0.01	-0.049	0.006	0.006	-0.019	-0.005	0.01
AKAP8 (UniProt O43823)	0.058	0.002	-0.205	-0.018	-0.097	0.019	0.054	0.003	0.056	-0.113	-0.082	0.029	-0.03	-0.009	0.313 (active)	-0.062	-0.05	-0.034	-0.027	0.024
ATAD3B (UniProt Q5T9A4)	-0.05	0.045	-0.01	0.122	-0.011	-0.472 (active)	0.066	0.276	0.077	0.024	-0.07	-0.022	0.003	-0.009	0.236	-0.024	0.042	0.058	0.05	-0.019
AIP (UniProt O00170)	0	-0.047	0.007	0.006	-0.094	-0.074	-0.018	-0.027	-0.035	-0.026	0.014	-0.074	0.032	0.07	-0.07	0.071	0.088	0.065	0.043	0.031
ALDH6A1 (UniProt Q02252)	0.004	-0.023	-0.041	0.019	-0.155	-0.068	-0.002	-0.01	-0.004	0.018	-0.02	0.032	-0.039	0.044	-0.014	0.025	0.011	0.029	-0.017	-0.038
ALDH2 (UniProt P05091)	0.005	0.002	-0.005	-0.086	-0.037	0.018	-0.032	-0.034	-0.046	0.063	0.089	0.03	0.039	0.029	-0.264 (active)	0.044	-0.011	-0.012	0.016	0.003
AUP1 (UniProt Q9Y679)	0.035	-0.026	0.003	0.007	-0.164	-0.482 (active)	-0.033	0.011	-0.036	0.08	0.054	0.021	0.009	-0.005	-0.048	0.121	0.058	-0.056	0.028	0.06
ACP2 (UniProt P11117)	0.047	0.033	-0.012	-0.012	-0.03	-0.205	-0.026	0.027	0.02	-0.006	-0.014	-0.013	0.029	-0.027	-0.08	0.017	-0.023	-0.038	0	0.016
